# RORg inh – qHTS for inhibitors of ROR gamma transcriptional activity. Drosophila S2 Gal4-RORgamma UAS-luciferase reporter, 20 h. hit rate 5.4% among 310,000. AID 2551, 2010. Potency, µM (series often up to 53.6 µM), usual class: inhibitors. Nuclear receptor ROR-gamma (Mus musculus), P51450; further: nearly all actives have a fitted effect of over 60% in size
# Target sequence (P51450 whole entry, looked up, the tested form may be a part): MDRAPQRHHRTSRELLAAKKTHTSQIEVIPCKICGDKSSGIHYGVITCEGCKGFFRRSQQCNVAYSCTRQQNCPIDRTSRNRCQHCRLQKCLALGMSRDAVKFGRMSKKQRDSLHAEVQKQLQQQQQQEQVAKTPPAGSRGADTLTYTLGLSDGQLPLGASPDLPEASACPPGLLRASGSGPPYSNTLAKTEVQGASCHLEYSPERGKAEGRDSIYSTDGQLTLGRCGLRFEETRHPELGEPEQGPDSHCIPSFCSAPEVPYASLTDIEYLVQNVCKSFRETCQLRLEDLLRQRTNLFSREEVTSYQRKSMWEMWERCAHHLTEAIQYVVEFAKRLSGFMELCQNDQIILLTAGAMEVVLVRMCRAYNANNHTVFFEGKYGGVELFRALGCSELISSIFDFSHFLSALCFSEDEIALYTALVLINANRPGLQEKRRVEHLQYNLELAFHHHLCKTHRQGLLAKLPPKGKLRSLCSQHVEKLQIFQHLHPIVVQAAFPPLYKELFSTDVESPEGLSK
#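 In this cell-based reporter format, copper sulfate (700 uM final) drives Gal4–ROR gamma fusion expression from a metallothionein promoter in Drosophila Schneider cells; compounds preincubated 1 hr, reporter read after 20 hr at ambient temperature.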
# VP16 counter – VP16 counterscreen qHTS for inhibitors of ROR gamma transcriptional activity | hit rate 3.5% among 310,000 | AID 2546, 2010 | Potency, µM (series often up to 53.6 µM), usual class: inhibitors | Drosophila S2 Gal4-VP16 UAS-luciferase, luminescence, 20 h;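 further: Gal4-VP16 expression switched on by copper sulfate through the metallothionein promoter; nearly all actives have a fitted effect of over 50% in size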
# MCF10A rereplic – A quantitative high throughput screen for small molecules that induce DNA re-replication in MCF 10a normal breast cells | MCF 10A DNA re-replication, Hoechst nuclear intensity, 48 h | Potency, µM (highest dose often 46.1 µM), hits mostly activators | hit rate 2.9% among 350,000; further: nearly all actives have a fitted effect of over 50% in size
# BCR signal inh – qHTS Assay to Find Inhibitors of Chronic Active B-Cell Receptor Signaling. ABC-DLBCL IkBa-CBG/CBR reporter, luminescence ratio, 4 h. Potency, µM (doses to about 46.1 µM), usual class: inhibitors. hit rate 0.05% among 340,000. AID 493014, 2011; active means well fitted inhibition curve with a large enough effect in the signal ratio, with a control signal flat, not every such curve was filed as active; inconclusive means small, poorly fitted or top-dose-only effect, or effect the other way, or a change in a side signal; the % refers to the signal ratio
#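 Doxycycline induced both beetle luciferases in TMD8 lymphoma cells; IKK-driven degradation limits the IkappaBalpha-fused green signal, while red luminescence normalises for cell number and nonspecific effects. Compounds tested up to 46 uM, 4 hrs.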
# SW480 rerep – A quantitative high throughput screen for small molecules that induce DNA re-replication in SW480 colon adenocarcinoma cells. SW480 DNA re-replication, Hoechst DNA content imaging, 48 h. Potency, µM (series often up to 46.1 µM), most hits filed as activators. hit rate 1.8% among 340,000. AID 624297, 2012; further: nearly all actives have a fitted effect of over 55% in size
#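 Quantitative HTS format with DMSO vehicle controls; 48 hr drug incubation at 37 C, then 40 min Hoechst staining and scanning imager measurement at 405 nm excitation.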
# Giardia killer – Small Molecules that selectively kill Giardia lamblia: qHTS; Giardia lamblia trophozoite viability; activity change, % at 7.66 µM, hits read low; hit rate 0.15% among 340,000; AID 540267, 2011; in the data active means activity change below about -80%; inconclusive means between about -30% and that limit;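 further: parasites exposed to compound for two days anaerobically before the ATP read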
#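 Anaerobic 48 hrs incubation at 37 deg C of 100 trophozoites/well with test compounds; ATPLite 1-Step luminescence, 15-30 min RT, reports cellular ATP as viability.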
# Hits are given with their value; – = inactive; ? = inconclusive; · = no result given. Compounds with a hit are over-represented: about 8.3% of the library has one in this group of screens. Unless noted, the call rests on the fitted dose curve; in most records, active means well fitted curve in the direction sought with a large enough effect; inconclusive means small, poorly fitted or top-dose-only effect, or another doubt; inactive means no such curve, though single readings can be large; an effect the other way counts as inactive or inconclusive.
SMILES,RORg inh,VP16 counter,MCF10A rereplic,BCR signal inh,SW480 rerep,Giardia killer
CC(/C=C/c1ccco1)=N/NC(=O)c1ccccc1Cl,?,?,?,?,–,–
Clc1ccc(-c2nc(N3CCOCC3)nc3ccccc23)cc1,–,–,–,–,–,–
COP(=O)(OC)c1nc(-c2cccc3ccccc23)oc1NCc1ccccc1,–,?,18µM,?,13µM,–
C(/Oc1ccccc1)=C1\Nn2c(nnc2-c2cc(-c3ccccc3)n[nH]2)S1,·,·,·,·,·,–
Cc1cc(C)nc(NC(=O)c2cccs2)c1,–,?,–,?,–,–
CCOC(=O)C1CCN(Cc2cc(Cl)c3ccccc3c2O)CC1,–,?,18µM,–,?,–
CCCCNc1ncnc2c1cnn2-c1ccccc1,–,–,?,?,6.5µM,–
COc1ccccc1N1CCN(C(=O)c2ccc(COc3cccc4c3OC(C)(C)C4)cc2)CC1,·,·,?,–,?,–
Cc1ccc(Cl)cc1NC(=S)N(Cc1ccco1)C(C)c1cccs1 (centres undefined),3.5µM,7.1µM,?,?,–,–
COc1cc(C)ccc1OCc1cc(C(=O)N2CCN(C3CCCCC3)CC2)no1,–,?,?,–,–,–
Cc1cc(C)c(C#N)c(SCC(=O)C2CC2)n1,–,–,?,–,21µM,–
CC1=NN(C(=O)CSCc2ccccc2)C(O)(c2ccc(F)cc2)C1 (centres undefined),7.1µM,?,–,?,–,–
CC(Oc1cccc(Cl)c1)C(=O)Nc1cc(S(=O)(=O)N2CCOCC2)ccc1N1CCCCC1 (centres undefined),·,·,13µM,–,–,–
O=C(NC(=S)Nc1cccc(NC(=S)NC(=O)c2ccccc2)c1)c1ccccc1,·,·,–,·,?,–
Cc1cc(/C=N/n2cnnc2)c(C)n1-c1ccc2c(c1)OCO2,–,–,–,–,–,–
Cc1cc(C)cc(N=C2NC(=O)/C(=C/c3cccs3)S2)c1,?,15.8µM,?,?,–,–
Fc1ccc(/C=C2\CCCC3=C2NC(=S)NC3c2ccc(F)cc2)cc1 (centres undefined),8.9µM,?,–,–,–,·
CCOCCCNC(=O)/C(C#N)=C/c1cc(Br)c(O)c(Br)c1,–,–,12µM,?,8.2µM,–
Cc1ccc(NC(=O)c2ccc([N+](=O)[O-])o2)cc1S(=O)(=O)N1CCOCC1,–,–,2.1µM,?,1.5µM,-91
Cc1nn(Cc2ccc(Cl)cc2)c(C)c1NC(=O)CSc1n[nH]c(C)c1[N+](=O)[O-],–,–,–,–,–,–
O=C(Nc1ccc(F)c(Cl)c1)C1CCCN(C2=NS(=O)(=O)c3ccccc32)C1 (centres undefined),·,·,–,–,–,–

# Compound activity (PubChem BioAssay)
